# Results: PubChem BioAssay (NCATS)
# Values joined by “and” are separate entries in the source; they are usually repeats but may differ in a detail not shown here. Equal entries are not always repeated. Values without a mark were called inactive. Inconclusive results are not listed. Entries that show only a call come without a potency. Active and inactive are the calls of the source. Unless noted, the call rests on the fitted dose curve; in most records, active means well fitted curve in the direction sought with a large enough effect; inconclusive means small, poorly fitted or top-dose-only effect, or another doubt; inactive means no such curve, though single readings can be large; an effect the other way counts as inactive or inconclusive.
# Tests used:
# [1] = molecular target: Cytochrome P450 3A4 (Homo sapiens) (UniProt P08684); experiment: qHTS Assay for Inhibitors and Substrates of Cytochrome P450 3A4 (AID 884); further: nearly all actives have a fitted effect of over 50% in size; further: potency means the concentration at half of the fitted maximal effect
# In short: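 20 nM human CYP3A4 with 25 uM Luciferin-PPXE (at KM) in 200 mM KPO4, preincubated 10 min with compound; NADPH regeneration started a 60 min RT reaction. Luciferin detected by luminescence, normalized to 57 uM ketoconazole as full inhibition.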
# [2] = Cell Viability - LYMP2-001 (AID 921); further: nearly all actives have a fitted effect of over 70% in size; further: potency means the concentration at half of the fitted maximal effect
# In short: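 Human lymphoblastoid cells (Coriell), 2500 per well, were preincubated 5 hr at 37 C, then exposed to compounds in complete medium for 24 hr at 37 C. Cellular ATP was read by CellTiter-Glo luminescence; AC50 from Hill fits of concentration-response data.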
# [3] = MultiTox-Fluor Cytotoxicity Assay - LYMP1-002 - Dead Cells (AID 960); further: nearly all actives have a fitted effect of over 60% in size; further: potency means the concentration at half of the fitted maximal effect
# In short: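 LYMP1-002 cells 2500/well; 5 hr 37 C pre-incubation; compound 16 hr 37 C; MultiTox-Fluor reagent 60 min RT; dead-cell fluor Ex/Em 485/520. Norm. to DMSO (0%) vs 15 uM tetraoctylammonium bromide (100%); Hill AC50.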
# [4] = Cell Viability - LYMP2-005 (AID 967); further: potency means the concentration at half of the fitted maximal effect
# In short: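 CellTiter-Glo luminescence (cellular ATP) read-out; LYMP2-005 lymphoblastoid cells, 2500/well, 5 h pre-incubation, then 24 h compound exposure at 37 C in complete medium. Tetraoctylammonium bromide positive control; AC50 by standard Hill fit.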
# [5] = Cell Viability - LYMP2-008 (AID 980); further: nearly all actives have a fitted effect of over 60% in size; further: potency means the concentration at half of the fitted maximal effect
# In short: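 qHTS, human lymphoblastoid line, 2500 cells/well; 5 hr preincubation, 24 hr compound, 37 C. CellTiter-Glo ATP luminescence. AC50 via Hill equation. Tetraoctylammonium bromide positive control.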
# [6] = Cell Viability - LYMP2-012 (AID 982);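 further: cellular ATP by luciferase luminescence where a drop means cytotoxicity; cells exposed to compound for one day before reading; nearly all actives have a fitted effect of over 55% in size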; further: potency means the concentration at half of the fitted maximal effect
# [7] = Cell Viability - LYMP2-016 (AID 984); further: nearly all actives have a fitted effect of over 55% in size; further: potency means the concentration at half of the fitted maximal effect
# In short: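 Human lymphoblastoid cells (LYMP2-016), 2500/well in complete medium, preincubated 5 hr at 37 C, then compound-treated 24 hr at 37 C. Intracellular ATP read by CellTiter-Glo luminescence after 30 min at room temperature; AC50 from Hill-equation concentration-response fits.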
# [8] = Cell Viability - LYMP2-018 (AID 985);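 further: compound exposure lasted 24 hr at 37 °C; nearly all actives have a fitted effect of over 50% in size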; further: potency means the concentration at half of the fitted maximal effect
# In short: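 Luminescent ATP signal (CellTiter-Glo, read after 30 min at room temperature) reports viable cells after 24 hr compound treatment at 37 C. Concentration-response data were fitted to the standard Hill equation for AC50.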
# [9] = Cell Viability - LYMP2-020 (AID 986); further: nearly all actives have a fitted effect of over 55% in size; further: potency means the concentration at half of the fitted maximal effect
# In short: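 Luminescent ATP signal (CellTiter-Glo, 30 min at room temperature) is the read-out after 24 h compound treatment of lymphoblastoid cells at 37 C. AC50 values come from Hill-equation fits across concentrations.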
# [10] = Cell Viability - LYMP2-022 (AID 987); further: nearly all actives have a fitted effect of over 55% in size; further: potency means the concentration at half of the fitted maximal effect
# In short: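 qHTS: human lymphoblastoid cells 2500/well; 5 hr 37 C; cpd added; 24 hr 37 C; CellTiter-Glo, 30 min RT; luminescence. AC50 via Hill fit; tetraoctylammonium bromide positive ctrl.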
# [11] = Cell Viability - LYMP2-024 (AID 988); further: nearly all actives have a fitted effect of over 60% in size; further: potency means the concentration at half of the fitted maximal effect
# In short: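 Steps: seed 2500 cells/well, 5 hr 37 C; add compound, 24 hr 37 C; add CellTiter-Glo, 30 min room temperature; read luminescence. AC50 derived by Hill modelling of concentration-dependent ATP loss.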
# [12] = molecular target: Thyroid hormone receptor beta (Homo sapiens) (UniProt P10828); experiment: qHTS assay for small molecule agonists of thyroid hormone receptor beta signaling (AID 588545; calls by dose curve)
# In short: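 Agonist activity was read as beta-lactamase CCF4 fluorescence (405 ex, 460/530 em), scaled between DMSO (0%) and 10 nM T3 (100%), then Hill-fitted for EC50 and efficacy. HEK 293 TR-UAS-bla cells in 2% charcoal/dextran FBS medium were exposed 18 h at 37 C.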
# [13] = qHTS assay for small molecule disruptors of the mitochondrial membrane potential - 1 hr assay (AID 651754; calls by dose curve; further: nearly all actives have a fitted effect of over 35% in size; further: potency means the concentration at half of the fitted maximal effect)
# In short: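 HepG2, 2,000 cells/well, overnight attachment; cpd or DMSO 1 hr, 37C/5% CO2; Mito-MPS dye 30 min, 37C; fluorescence monomer (490/535) and aggregate (540/590).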
# [14] = qHTS assay for environmental chemicals that activate the Aryl hydrocarbon Receptor (AhR) signaling pathway (AID 651777); details: 1A2-DRE human hepatoma cells, luciferase, 24 h; activation: active compounds read high; further: nearly all actives have a fitted effect of over 15% in size; further: potency means the concentration at half of the fitted maximal effect
# In short: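 Following a 24 hr incubation with test chemicals at 37 C and 5% CO2, 1A2-DRE human hepatoma cells received One-Glo reagent; after 30 min at room temperature, luciferase output reflected CYP1A2 induction via AhR.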
# [15] = molecular target: Nuclear receptor ROR-gamma (Homo sapiens) (UniProt P51449); experiment: qHTS assay for small molecule antagonists of the retinoid-related orphan receptor gamma (ROR-gamma) signaling pathway (AID 651802); further: nearly all actives have a fitted effect of over 60% in size; further: potency means the concentration at half of the fitted maximal effect
# In short: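 CHO, TET-inducible ROR + RORE-LUC reporter, 1536-well qHTS. Compound pinned, doxycycline added, 16hr 37C/5% CO2. ONE-Glo, 30 min RT, luminescence; signal drop scored as antagonism.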
# [16] = qHTS assay for small molecule agonists of the antioxidant response element (ARE) signaling pathway measured by Nrf2-dependant transcriptional activity (AID 720636; active means well fitted curve in the direction sought with a large enough effect in the repeat runs; an effect the other way counts as inactive or inconclusive;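 further: HepG2 cells with an ARE-driven luciferase reporter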)
# In short: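 ONE-Glo luminescence, read 30 min after reagent addition at room temperature, reflected ARE reporter activity in HepG2 cells that had been incubated with compound for 16 hr at 37 C in 1% dialyzed FBS.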
# [17] = qHTS assay for small molecule antagonists of the retinoid-related orphan receptor gamma (ROR-gamma) signaling pathway - cell viability counter screen (AID 720652; active means well fitted curve in the direction sought with a large enough effect in the repeat runs; an effect the other way counts as inactive or inconclusive;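 further: compound exposure lasted 16 hr before ATP read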; further: potency means the concentration at half of the fitted maximal effect)
# In short: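 Luminescence from CellTiter-Glo after 30 min at room temperature reported cellular ATP as the cytotoxicity measure. Cells were the CHO reporter line with doxycycline-induced ROR-gamma expression, exposed to compound for 16 hr at 37 C.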
# [18] = molecular target: Nuclear receptor subfamily 1 group I member 2 (Rattus norvegicus) (UniProt Q9R1A7); experiment: qHTS assay for small molecule activators of the rat pregnane X receptor (rPXR) signaling pathway (AID 651751; call rule not given here); details: rPXR reporter cells, luciferase (One-Glo), 24 h
# [19] = qHTS assay for small molecule activators of the human pregnane X receptor (PXR) signaling pathway (AID 720659; call rule not given here)
# [20] = molecular target: Cytochrome P450 2C19 (Homo sapiens) (UniProt P33261); experiment: qHTS Assay for Inhibitors and Substrates of Cytochrome P450 2C19 (AID 899); further: nearly all actives have a fitted effect of over 60% in size; further: potency means the concentration at half of the fitted maximal effect
# In short: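 5nM enzyme + 10uM Luciferin-H EGE (=KM), 50mM KPO4; cpd pin-transferred, 10 min 37C; NADPH regen, 60 min 37C; stopped w/ luciferin detection reagent, 20 min; luminescence. Normalized to 57uM ketoconazole (AC100).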
# Chain of Thyroid hormone receptor beta (Homo sapiens) (P10828 whole entry, looked up): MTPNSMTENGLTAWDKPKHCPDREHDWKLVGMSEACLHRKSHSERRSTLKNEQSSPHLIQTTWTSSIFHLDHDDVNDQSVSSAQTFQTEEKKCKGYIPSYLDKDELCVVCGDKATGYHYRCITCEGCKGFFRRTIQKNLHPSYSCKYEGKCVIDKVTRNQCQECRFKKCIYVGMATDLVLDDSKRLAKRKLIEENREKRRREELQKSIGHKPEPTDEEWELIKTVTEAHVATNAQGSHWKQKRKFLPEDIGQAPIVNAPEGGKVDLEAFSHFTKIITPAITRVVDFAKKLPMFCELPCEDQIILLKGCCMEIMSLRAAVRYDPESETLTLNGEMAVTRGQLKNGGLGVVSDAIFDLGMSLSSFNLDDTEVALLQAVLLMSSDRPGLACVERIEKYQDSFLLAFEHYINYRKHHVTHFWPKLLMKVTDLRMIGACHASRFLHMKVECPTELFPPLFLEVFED
# Chain of Cytochrome P450 2C19 (Homo sapiens) (P33261 whole entry, looked up): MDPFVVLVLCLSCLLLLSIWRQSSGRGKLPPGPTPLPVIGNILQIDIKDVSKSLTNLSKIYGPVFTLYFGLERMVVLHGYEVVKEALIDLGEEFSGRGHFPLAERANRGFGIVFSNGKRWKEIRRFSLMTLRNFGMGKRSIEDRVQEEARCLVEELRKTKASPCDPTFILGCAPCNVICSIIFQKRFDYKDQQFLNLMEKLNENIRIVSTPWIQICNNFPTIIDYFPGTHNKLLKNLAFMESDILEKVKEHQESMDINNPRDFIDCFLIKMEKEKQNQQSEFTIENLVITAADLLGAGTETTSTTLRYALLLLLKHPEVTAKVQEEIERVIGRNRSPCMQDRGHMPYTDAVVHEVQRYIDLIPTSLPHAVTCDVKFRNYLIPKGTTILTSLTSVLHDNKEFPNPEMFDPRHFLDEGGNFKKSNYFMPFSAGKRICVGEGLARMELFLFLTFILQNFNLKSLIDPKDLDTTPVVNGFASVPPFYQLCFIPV
# Chain of Cytochrome P450 3A4 (Homo sapiens) (P08684 whole entry, looked up): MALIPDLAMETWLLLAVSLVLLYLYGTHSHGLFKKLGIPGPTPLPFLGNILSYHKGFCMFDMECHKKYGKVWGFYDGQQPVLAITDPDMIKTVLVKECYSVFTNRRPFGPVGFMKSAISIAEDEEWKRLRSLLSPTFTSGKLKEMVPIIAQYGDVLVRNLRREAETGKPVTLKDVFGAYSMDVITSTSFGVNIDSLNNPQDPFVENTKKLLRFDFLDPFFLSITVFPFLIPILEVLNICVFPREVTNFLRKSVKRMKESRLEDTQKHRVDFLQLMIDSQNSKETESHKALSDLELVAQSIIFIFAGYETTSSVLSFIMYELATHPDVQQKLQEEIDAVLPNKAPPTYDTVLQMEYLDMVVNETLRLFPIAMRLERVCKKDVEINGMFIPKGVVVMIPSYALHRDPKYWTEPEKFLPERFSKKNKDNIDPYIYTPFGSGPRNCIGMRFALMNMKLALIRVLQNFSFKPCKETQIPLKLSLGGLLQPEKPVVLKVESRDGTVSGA
# Chain of Nuclear receptor ROR-gamma (Homo sapiens) (P51449 whole entry, looked up): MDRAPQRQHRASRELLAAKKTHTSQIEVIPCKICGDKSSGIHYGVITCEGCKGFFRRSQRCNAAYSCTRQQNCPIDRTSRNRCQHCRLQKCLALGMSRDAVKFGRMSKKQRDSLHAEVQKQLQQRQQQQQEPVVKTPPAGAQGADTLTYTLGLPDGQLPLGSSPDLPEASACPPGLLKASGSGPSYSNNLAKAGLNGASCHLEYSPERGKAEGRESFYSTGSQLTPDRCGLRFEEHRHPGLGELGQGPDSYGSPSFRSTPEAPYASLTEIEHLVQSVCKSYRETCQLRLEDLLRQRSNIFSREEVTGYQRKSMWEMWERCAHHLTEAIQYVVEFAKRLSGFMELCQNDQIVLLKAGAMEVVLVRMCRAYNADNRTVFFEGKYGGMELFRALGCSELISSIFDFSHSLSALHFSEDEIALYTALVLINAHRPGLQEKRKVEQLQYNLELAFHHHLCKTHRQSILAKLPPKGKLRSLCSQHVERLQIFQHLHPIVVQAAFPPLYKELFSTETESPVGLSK
# Chain of Nuclear receptor subfamily 1 group I member 2 (Rattus norvegicus) (Q9R1A7 whole entry, looked up): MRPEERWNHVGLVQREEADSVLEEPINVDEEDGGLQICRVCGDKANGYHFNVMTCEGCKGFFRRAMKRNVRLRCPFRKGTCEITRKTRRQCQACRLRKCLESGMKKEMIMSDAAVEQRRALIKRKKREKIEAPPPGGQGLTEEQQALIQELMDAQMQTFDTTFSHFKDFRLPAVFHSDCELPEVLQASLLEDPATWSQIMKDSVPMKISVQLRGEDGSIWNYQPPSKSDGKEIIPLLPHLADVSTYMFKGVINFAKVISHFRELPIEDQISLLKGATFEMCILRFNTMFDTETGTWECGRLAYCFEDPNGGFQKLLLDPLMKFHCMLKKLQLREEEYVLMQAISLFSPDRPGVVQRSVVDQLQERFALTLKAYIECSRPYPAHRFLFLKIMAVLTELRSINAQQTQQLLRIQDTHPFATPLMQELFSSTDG
structure (smiles),measurement,setting,value
Cc1cccc(O)c1C,Potency,[1],inactive
same,Potency,[2],inactive
same,Potency,[3],inactive
same,Potency,[4],inactive
same,Potency,[5],inactive
same,Potency,[6],inactive
same,Potency,[7],inactive
same,Potency,[8],inactive
same,Potency,[9],inactive
same,Potency,[10],inactive
same,Potency,[11],inactive
same,outcome,[12],inactive
same,Potency,[13],inactive
same,activation,[14],-0.837%
same,Potency,[15],inactive
same,Potency,[16],inactive
same,Potency,[17],inactive
same,max response,[18],-0.434%
same,outcome,[19],inactive
O=C(OCC(COC(=O)c1ccccc1)(COC(=O)c1ccccc1)COC(=O)c1ccccc1)c1ccccc1,Potency,[1],inactive
same,Potency,[2],inactive
same,Potency,[4],inactive
same,Potency,[5],inactive
same,Potency,[6],inactive
same,Potency,[7],inactive
same,Potency,[8],inactive
same,Potency,[9],inactive
same,Potency,[10],inactive
same,Potency,[11],inactive
same,activation,[14],-0.471%
same,Potency,[15],inactive
same,Potency,[16],inactive
same,Potency,[17],inactive
same,outcome,[19],inactive
C=CC(=O)OCC(CO)(COC(=O)C=C)COC(=O)C=C,outcome,[12],inactive
same,activation,[14],2.52% and -1.81%
same,max response,[18],-14.2%
CCCC[C@@H]1C[C@H]1C(NC(=O)c1ccco1)c1ccccc1 (stereo not given in full),Potency,[20],1.26 µM (active)
CCC/C=C(\CCC)C(NS(=O)(=O)c1ccccc1)c1ccc(C(F)(F)F)cc1 (stereo not given),Potency,[20],7.94 µM (active)
CCCC/C=C/C(NC(=O)Oc1cccc(C(F)(F)F)c1)c1ccccc1 (stereo not given),Potency,[20],3.16 µM (active)
COC(=O)[C@H]1C[C@@H]1[C@H](NC(=O)OCc1ccccc1)c1ccccc1,Potency,[20],3.16 µM (active)
CCCC[C@@H]1C[C@H]1C(NC(=O)c1cccs1)c1ccccc1C(F)(F)F (stereo not given in full),Potency,[20],0.631 µM (active)
CC[C@H]1C(=O)OC[C@@H]1Cc1cncn1C,Potency,[20],inactive
CCCC/C=C/C(NC(=O)c1ccccc1)c1ccccc1 (stereo not given),Potency,[20],7.94 µM (active)
CCC/C=C(\CCC)C(NS(=O)(=O)c1cccs1)c1ccc(C(=O)OC)cc1 (stereo not given),Potency,[1],3.16 µM (active)
same,Potency,[20],0.794 µM (active)
COC(=O)c1ccc(C(NC(=O)c2ccccc2)[C@]2(C)C[C@H]2C2CCCCC2)cc1 (stereo not given in full),Potency,[20],2.51 µM (active)
CN1[C@H]2CC(OC(=O)[C@H](CO)c3ccccc3)C[C@H]1[C@H]1O[C@H]12 (stereo not given in full),Potency,[2],inactive
same,Potency,[3],inactive
same,Potency,[5],inactive
same,Potency,[6],inactive
same,Potency,[7],inactive
same,Potency,[8],inactive
same,Potency,[9],inactive
same,Potency,[10],inactive
same,Potency,[11],inactive
same,outcome,[12],inactive
same,Potency,[13],inactive
same,activation,[14],-0.0972% and -0.778%
same,Potency,[15],inactive
same,Potency,[16],inactive
same,Potency,[17],inactive
same,max response,[18],-5.42% and 5.83%
same,outcome,[19],inactive
CCCCCCCC[N+](CCCCCCCC)(CCCCCCCC)CCCCCCCC,Potency,[1],12.6 µM (active)
same,Potency,[2],3.98 µM (active)
same,Potency,[3],3.16 µM (active)
same,Potency,[4],7.94 µM (active)
same,Potency,[5],3.98 µM (active)
same,Potency,[6],3.98 µM (active)
same,Potency,[7],5.01 µM (active)
same,Potency,[8],5.01 µM (active)
same,Potency,[9],5.01 µM (active)
same,Potency,[10],3.16 µM (active)
same,Potency,[11],3.98 µM (active)
same,Potency,[13],3.35 µM (active)
same,activation,[14],-8.33%
same,Potency,[15],1.5 µM (active)
same,Potency,[16],inactive
same,Potency,[17],9.44 µM (active)
CCC/C=C(\CCC)C(NS(=O)(=O)c1ccc(Cl)cc1)c1ccc(C(=O)OC)cc1 (stereo not given),Potency,[20],1.58 µM (active)
CCCC[C@@H]1C[C@H]1C(NC(=O)c1ccco1)c1ccc(Cl)cc1 (stereo not given in full),Potency,[1],inactive
same,Potency,[20],0.316 µM (active)
CCc1cccc2c(-c3ccccc3)c3c(nc12)OCC3,Potency,[20],7.94 µM (active)
O=C(/C=C/c1ccc(O)c(O)c1)OC1C[C@](O)(C(=O)O)C[C@@H](O)[C@H]1O (stereo not given in full),Potency,[1],inactive
same,Potency,[2],inactive
same,Potency,[3],inactive
same,Potency,[4],inactive
same,Potency,[5],inactive
same,Potency,[6],inactive
same,Potency,[7],inactive
same,Potency,[8],inactive
same,Potency,[9],inactive
same,Potency,[10],inactive
same,Potency,[11],inactive
same,outcome,[12],inactive
same,Potency,[13],inactive
same,Potency,[15],inactive
same,Potency,[16],inactive
same,Potency,[17],inactive
same,max response,[18],-2.65% and 8.84%
same,outcome,[19],inactive
CCCC[C@@H]1C[C@H]1C(NC(=O)c1cccs1)c1ccc(Cl)cc1 (stereo not given in full),Potency,[1],5.01 µM (active)
same,Potency,[20],0.0794 µM (active)
COC(=O)[C@@]1(Cc2ccccc2)[C@H]2c3cc(C(=O)N4CCCC4)n(Cc4ccccn4)c3C[C@H]2CN1C(=O)c1ccccc1,Potency,[1],2 µM (active)
COC(=O)[C@H](C)[C@H]1C[C@]1(C)[C@H](NC(=O)OCc1ccccc1)c1ccccc1,Potency,[1],7.94 µM (active)
same,Potency,[20],0.251 µM (active)
COC(=O)[C@@]1(Cc2ccccc2)[C@H]2c3cc(C(=O)N4CCCC4)n(CC4CC4)c3C[C@H]2CN1C(=O)c1ccccc1,Potency,[1],3.16 µM (active)
same,Potency,[20],3.16 µM (active)
CC(C)[C@@H](CC(=O)N[C@@H]1CCNC[C@H]1C(=O)N[C@H](CC(=O)N[C@@H](CCC(=O)O)CC(=O)O)Cc1c[nH]c2ccccc12)NC(=O)C[C@H](Cc1c[nH]c2ccccc12)NC(=O)[C@@H]1CNCC[C@H]1N,Potency,[20],inactive
CC(C)C[C@@H](CC(=O)N[C@@H](CCCN)CC(=O)N[C@@H]1CCCC[C@H]1C(=O)N[C@H](CC(=O)N[C@@H](CCC(=O)O)CC(=O)O)CC(C)C)NC(=O)[C@@H]1CCCC[C@H]1N,Potency,[20],inactive
CCC/C=C(\CCC)C(NS(=O)(=O)c1ccc(C(F)(F)F)cc1)c1ccccc1 (stereo not given),Potency,[20],0.398 µM (active)
Cc1ccc(S(=O)(=O)Oc2ccc(N=Nc3ccc(-c4ccc(N=Nc5c(O)ccc6cc(S(=O)(=O)O)cc(S(=O)(=O)O)c56)c(C)c4)cc3C)cc2)cc1,outcome,[12],inactive
same,activation,[14],-2.33%
same,Potency,[16],inactive
same,Potency,[17],inactive
same,max response,[18],-4.06%
same,outcome,[19],inactive
c1ccc2c(c1)-c1cccc3c1c-2cc1ccccc13,Potency,[2],inactive
same,Potency,[3],inactive
same,Potency,[4],inactive
same,Potency,[5],inactive
same,Potency,[6],inactive
same,Potency,[7],inactive
same,Potency,[8],inactive
same,Potency,[9],inactive
same,Potency,[10],inactive
same,Potency,[11],inactive
same,Potency,[13],inactive
same,Potency,[14],7.08 µM (active)
